Assay results taken from PubChem BioAssay AID1490 (National Center for Advancing Translational Sciences (NCATS), 2009).
Where “and” joins values, the source holds several entries; their conditions need not be identical. Equal entries are not always repeated. Screen size: about 310,000 compounds; about 11,000 (3.5%) were called active. Roughly 4% stayed inconclusive and do not appear here. The call rests on the fitted dose curve; in most records, active means well fitted inhibition curve with a large enough effect; inconclusive means small, poorly fitted or top-dose-only effect, or another doubt; inactive means no such curve, though single readings can be large or run the other way. Many of the other results were omitted from the sample, so actives are more common in it than they were.

The compounds below were run against 4'-phosphopantetheinyl transferase ffp (Bacillus subtilis) (UniProt Q9F4F7) (assay: qHTS Assay for Inhibitors of Bacillus subtilis Sfp phosphopantetheinyl transferase (PPTase)). Details: Biochemical Sfp PPTase activity.
Procedure, shortened: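 Fluorescence-quenching assay: 15 nM Sfp-PPTase preincubated 15 min at room temperature with compound, then 5 uM rhodamine-CoA and 12.5 uM BHQ-2-labelled YbbR peptide added. Fluorescence (ex 525/em 598 nm) read at start and after 30 min; difference gives rate.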
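Further: the enzyme is Sfp with the accession as filed and its product quenches rhodamine fluorescence.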
Potency means the concentration at half of the fitted maximal effect.
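Wherever largest response in the series, negative = inhibition is given: 0% = enzyme reaction without inhibitor and -100% = no enzyme wells.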

| Structure (SMILES) | largest response in the series, negative = inhibition | Potency |
| --- | --- | --- |
| CCCOC(=O)Nc1sc2c(c1C(=O)OCC)CCC2 | – | 14.1 µM (active) |
| Cc1ccnc(N2CCCC(C(=O)NC3CC3)C2)n1 (configuration not stated) | 12.1% (inactive) | – |
| CNc1nnc(-c2ccco2)s1 | 5.68% (inactive) | – |
| O=C(NC(=S)Nc1ccc2oc(=O)ccc2c1)c1ccc(-c2cccc(Cl)c2Cl)o1 | – | 79.4 µM (active) |
| CCc1n[nH]c(=S)n1/N=C/c1c[nH]c2ccc(Br)cc12 | 11.4% (inactive) | – |
| CC(C)[C@@H](NC(=O)OC(C)(C)C)C(=O)NCC1CCC(C(=O)N[C@@H](Cc2ccccc2)C(=O)O)CC1 (some centres not stated) | 6.54% (inactive) | – |
| Cc1ccc(-c2cc(C(=O)N/N=C/C=C/c3ccco3)c3ccccc3n2)cc1C | – | 28.2 µM (active) |
| CCOC(=O)c1sc(=S)n2c1[nH]c(=O)c1ccc(C(=O)OC)cc12 | – | 15.8 µM (active) |
| CCn1c(SCC(=O)Nc2nccs2)nnc1-c1ccncc1 | 2.26% (inactive) | – |
| COc1cccc(OCc2nnc3n2N=C(c2ccccc2)C(CC(=O)O)S3)c1 (configuration not stated) | 13.2% (inactive) | – |
| COc1cc(C(=O)NC(=S)NCc2ccco2)cc(OC)c1OC | – | 44.7 µM (active) |
| N#Cc1c(-c2ccccc2)cc(-c2ccccc2)nc1SCC(=O)O | – | 35.5 µM (active) |
| O=C(c1ccco1)N1CCN(C(=O)c2cc(-c3ccccc3F)no2)CC1 | 1.68% (inactive) | – |
| Cc1ccc(NN=Nc2nc3c([nH]2)c(=O)n(C)c(=O)n3C)cc1 | – | 25.1 µM (active) |
| CC(=O)c1ccc(-c2ccc(Cn3c(C)nc4cc(N)c(C)nc43)cc2)cc1 | 5.24% (inactive) | – |
| Cc1cc(C2=NNC(=Nc3ccc(S(=O)(=O)N4CCOCC4)cc3)SC2)c(C)n1CC1CCCO1 (configuration not stated) | – | 22.4 µM (active) |
| Cc1cccc(N=C2NN=C(c3c[nH]c4ccccc34)CS2)c1 | -49.9% (inactive) | – |
| COc1ccc2nc(SCc3ccccc3)nc(C)c2c1 | -4.22% (inactive) | – |
| O=C1CCC(=O)N(c2ccccc2)N1 | -3.33% (inactive) | – |
| CC(=O)OC(COc1ccc(F)cc1)Cn1cnc2ccccc21 (configuration not stated) | -2.66% (inactive) | – |
| Fc1ccc(/C=N/Nc2nc(-c3cccnc3)nc3ccccc23)cc1 | – | 31.6 µM (active) |
| CCOC(=O)CCc1c(C)c(C#N)c2[nH]c3ccccc3n2c1=O | -12.3% (inactive) | – |
| O=C(CN1C(=O)/C(=C\c2ccccc2F)SC1=S)Nc1nc2ccccc2s1 | 5.28% (inactive) | – |
| Cc1cccc(NC(=O)NC2(C)CCS(=O)(=O)C2)c1 (configuration not stated) | 14.2% (inactive) | – |
| O=S(=O)(NC1CC1)c1ccc(Cl)cc1 | 10.7% (inactive) | – |

| Structure (SMILES) | largest response in the series, negative = inhibition | Potency |
| --- | --- | --- |
| CCn1c(CNc2ccc(OC)cc2)nnc1SCC(=O)c1ccc(OC)cc1 | – | 28.2 µM (active) |
| Cc1ccc(S(=O)(=O)NCC(=O)N2CCOCCOCCOCCOCC2)cc1 | 7.3% (inactive) | – |
| O=C(N/C(=C\c1ccc([N+](=O)[O-])cc1)C(=O)N1CCOCC1)c1cccc(Br)c1 | 3.86% (inactive) | – |
| NS(=O)(=O)c1ccc(CCNC(=S)Nc2ccc(S(N)(=O)=O)cc2)cc1 | – | 20 µM (active) |
| Cc1ccc(C(=O)NCCN2CCOCC2)cc1C | 11.9% (inactive) | – |
| COc1cc(Cl)ccc1OCc1cc(C(=O)N2CC[C@@H]3CCCC[C@H]3C2)no1 | -14.4% (inactive) | – |
| CC(C)=CCc1c(O)c(CC=C(C)C)c2occ(-c3ccc(O)cc3)c(=O)c2c1O | -6.29% (inactive) | – |
| FC(F)(F)C1CCCN(c2nsc3ccccc23)C1 (configuration not stated) | – | 15.8 µM (active) |
| O=C1NC(=O)C(c2ccc(Cl)cc2)N1 (configuration not stated) | -0.697% (inactive) | – |
| Oc1cc2c(cc1O)CN(C(=S)NCCc1ccc(Cl)cc1)CCC2 | – | 56.2 µM (active) and 44.7 µM (active) |
| O=c1/c(=C/c2ccc(CNS(=O)(=O)c3ccccc3)o2)sc2n1CCN=2 | – | 50.1 µM (active) |
| O=C(Nc1cccc(C(F)(F)F)c1)c1cc(Br)cc(Br)c1O | -10.2% (inactive) | – |
| COc1ccc(C(=O)COC(=O)Cn2cnc3c2c(=O)n(C)c(=O)n3C)c(OC)c1 | 2.93% (inactive) | – |
| O=c1c2cc(Br)ccc2nc(-c2cccc(Cl)c2)n1O | 10.6% (inactive) | – |
| COc1ccc([N+](=O)[O-])cc1NCC(=O)c1ccc(C)cc1 | -11.6% (inactive) | – |
| O=C(N/N=C/c1ccoc1)c1ccc(Cl)cc1Cl | 5.37% (inactive) | – |
| Cc1cc(NC(=O)CCC(=O)N(CC(=O)NCC2CCCO2)c2ccccc2)no1 (configuration not stated) | -5.59% (inactive) | – |
| CCN(CC)c1ccc(C(=O)N/N=C(\C)c2cccc(OC)c2)cc1 | -1.28% (inactive) | – |
| O=C(/C=C/c1cccc([N+](=O)[O-])c1)N1CCN(Cc2ccccc2)CC1 | 2.23% (inactive) | – |
| CCOC(=O)N1CCN(C(=O)C(C)NC(=O)c2ccco2)CC1 (configuration not stated) | 26.5% (inactive) | – |
| CCCCC(CC)CNCc1cccn1CCN1CCOCC1 (configuration not stated) | -12.1% (inactive) | – |
| Cc1ccccc1NC(=O)Cn1cc(C(=O)C2CC2)c2ccccc21 | 16.6% (inactive) | – |
| CC(C)c1cc(C(=O)N/N=C/C(Br)=C/c2ccccc2)n[nH]1 | 3.6% (inactive) | – |
| O=C1CCCN1CCCNC(=S)Nc1ccc(F)c(Cl)c1 | – | 14.1 µM (active) |
| CCOC(=O)C1=C(CN2CCc3ccccc32)NC(=O)NC1c1cccc([N+](=O)[O-])c1 (configuration not stated) | 3.8% (inactive) | – |

| Structure (SMILES) | largest response in the series, negative = inhibition | Potency |
| --- | --- | --- |
| C[n+]1ccc(/C=C/c2c[nH]c3ccccc23)cc1 | – | 56.2 µM (active) |
| COC(=O)c1cccc(NS(C)(=O)=O)c1 | 9.77% (inactive) | – |
| CCCN(CCc1ccccc1)C1CCc2c(O)cccc2C1 (configuration not stated) | 21.2% (inactive) | – |
| CCOc1ccc(CCNC(=O)Nc2ccccc2)cc1OCC | 11.9% (inactive) | – |
| O=C(O)c1cc2c(cc1NC(=O)c1c(F)cccc1Cl)OCCCO2 | 14.9% (inactive) | – |
| CC(=O)Oc1c2c(c3c(c1CC=C(C)C)O[C@@]14C(=CC5CC1C(C)(C)OC4(C/C=C(\C)C(=O)O)C5=O)C3=O)OC(C)(CCC=C(C)C)C=C2 (some centres not stated) | -62.7% (inactive) | – |
| Cc1nc2ccc(NC(=S)N3CCC(C)CC3)cc2nc1C | 15.4% (inactive) | – |
| CC1CC(C)CN(C(=O)CCNC(=O)Cn2cnc3ccccc3c2=O)C1 (configuration not stated) | -7.35% (inactive) | – |
| COc1ccc(OC)c(NC(=O)c2ccc3c(c2)CCN3S(C)(=O)=O)c1 | 9.13% (inactive) | – |
| CCn1c(C)c(C)c2cc(C(=O)N3CCN(c4cccc(C)c4C)CC3)ccc21 | -24.3% (inactive) | – |
| COCCNc1ncnc2ccc(-c3cccnc3)cc12 | 6.73% (inactive) | – |
| COc1ccc(/C=C/c2noc(-c3ccccc3OC(C)=O)n2)cc1 | -16% (inactive) | – |
| CCOC(=O)c1sc(NC(=O)c2ccncc2)nc1C | -1.23% (inactive) | – |
| CCC(CC)COC(=O)C1=C(C)NC(=O)NC1c1ccc([N+](=O)[O-])cc1 (configuration not stated) | 7.14% (inactive) | – |
| Cc1cc(OC(=O)c2ccc(OC(C)C)cc2)c([N+](=O)[O-])c(=O)[nH]1 | 16.6% (inactive) | – |
| CCOc1cc2[nH]c(=S)n(CCCN3CCCC3=O)c(=O)c2cc1OCC | – | 56.2 µM (active) |
| O=C(N/N=C/c1c[nH]c2ccccc12)c1ccccc1O | 16.9% (inactive) | – |
| O=[N+]([O-])c1ccccc1/C=N/n1c(COc2ccccc2)n[nH]c1=S | – | 56.2 µM (active) |
| Cc1ccc(NC(=O)Nc2cccnc2)cc1 | 2.48% (inactive) | – |
| O=C(Nc1cccc2ncccc12)C(Cl)(Cl)Cl | 5.72% (inactive) | – |
| Cc1ccc(CNC(=O)C2(C(F)(F)F)C/C(=C\CCO)CCCO2)o1 (configuration not stated) | – | 50.1 µM (active) |
| COCCNC(=S)N(CCc1c(C)[nH]c2ccc(C)cc12)Cc1cccnc1 | 5.81% (inactive) | – |
| COc1ccc(NS(=O)(=O)c2ccc(N3CCN(CCO)CC3)c([N+](=O)[O-])c2)cc1 | -0.783% (inactive) | – |
| COc1cc(C(=O)NCc2cc3cc(Cl)ccc3n2C)cc(OC)c1OC | 9.69% (inactive) | – |
| Cc1ccc(S(=O)(=O)CC(=O)NC(C)c2ccccc2)cc1 (configuration not stated) | 12.8% (inactive) | – |

| Structure (SMILES) | largest response in the series, negative = inhibition | Potency |
| --- | --- | --- |
| COc1ccc(CNC(=O)C2CCN(S(=O)(=O)c3ccc(SC)cc3)CC2)cc1 | 8.97% (inactive) | – |
| O=C(Nc1ccccc1)c1nnsc1S(=O)(=O)c1ccc(Cl)cc1 | – | 11.2 µM (active) |
| CCc1ccccc1NC(=O)CSc1nnc([C@@H](NC(=O)OC(C)(C)C)C(C)C)o1 | 0.218% (inactive) | – |
| O=C(Nc1cc(-c2nc3ncccc3o2)ccc1Cl)c1ccco1 | 0.0878% (inactive) | – |
| Cc1ccc(-c2ncc(Cl)cc2-c2ccc(S(C)(=O)=O)cc2)cn1 | 13.6% (inactive) | – |
| CCOC(=O)c1cc2n(c1N)-c1ccccc1C2=O | – | 8.91 µM (active) |
| O=C(Nc1nc2ccc([N+](=O)[O-])cc2s1)c1ccc(S(=O)(=O)N2CCCc3ccccc32)cc1 | -0.333% (inactive) | – |
| CC(=O)N1CCN(C(=O)C2(NC(=O)Nc3ccc(C)cc3)CCCCC2)CC1 | 14.1% (inactive) | – |
| O=C(Cc1cccs1)NCc1cccc(C(F)(F)F)c1 | 6.74% (inactive) | – |
| CC(=O)N1CCc2c(sc(NC(=O)CCS(=O)(=O)c3ccccc3)c2C#N)C1 | -1.97% (inactive) | – |
| CCCCc1nnc(NC(=O)CS(=O)(=O)Cc2ccccc2)s1 | 8.57% (inactive) | – |
| COC(=O)[C@@H]1CC2=CC(=O)CC[C@]2(C)[C@@]23O[C@@H]2C[C@@]2(C)[C@@H](CC[C@@]24CCC(=O)O4)[C@H]13 | 10% (inactive) | – |
| O=Cc1c(N2CCN(c3cccc(Cl)c3)CC2)nc2ccccn2c1=O | -4.2% (inactive) | – |
| Clc1ccccc1-c1cc(NCCN2CCOCC2)ncn1 | – | 79.4 µM (active) |
| COc1cccc(C(=O)Nc2nnc(S(=O)(=O)N3CCCCC3)s2)c1 | 6.22% (inactive) | – |
| Cc1ccc(-c2n[nH]c(=S)n2/N=C/c2cc3c(cc2[N+](=O)[O-])OCO3)cc1 | -22.6% (inactive) | – |
| O=C(COC(=O)Cc1ccc(F)cc1)Nc1cc(S(=O)(=O)N2CCOCC2)ccc1N1CCCC1 | 11.4% (inactive) | – |
| S=c1[nH]nc(-c2ccco2)n1/N=C/c1ccccc1 | -17.1% (inactive) | – |
| O=C(c1ccc(Br)o1)N1CCN(CCOc2ccccc2)CC1 | 15.3% (inactive) | – |
| O=[N+]([O-])c1cccc2ncccc12 | 8.82% (inactive) | – |
| O=c1cc(O)nc(SCc2ccccc2Cl)[nH]1 | -17.3% (inactive) | – |
| Oc1c(C(c2ccccn2)N2CCOCC2)ccc2cccnc12 (configuration not stated) | – | 35.5 µM (active) |
